From PubChem BioAssay (EPA / NIEHS)
Inconclusive results are not listed. Calls of active or inactive are those of the source. How the source made its calls, unless noted: active means hit-call score of the fitted dose curve at least 0.9, where 1 is the maximum; inactive means score below 0.9.

Experiment: CCTE_Shafer_MEA_dev_bursting_electrodes_number: CCTE's Neural Network Formation Assay for Number of Bursting Electrodes, Shafer Lab (AID 2284043; active means hit-call score of the fitted dose curve at least 0.9, where 1 is the maximum;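 on AC50: potency is for loss of bursting electrodes relative to DMSO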)
Method in brief: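 Read-out is the per-well number of electrodes bursting at least once every 2 minutes, recorded on days 5, 7, 9 and 12 and collapsed by trapezoidal area under the curve. Cultures were primary rat cortical neurons on MEA plates, treated continuously from plating.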

Structure (SMILES) | outcome | AC50
CC(CCl)OP(=O)(OC(C)CCl)OC(C)CCl (stereo not drawn) | inactive | –
O=C(O)C=C(C(F)(F)F)C(F)(F)F | inactive | –
O=C(O)C(F)(F)C(F)(F)C(F)F | inactive | –
FC(F)(F)C(F)(F)C(F)(F)C(F)(F)C(F)(F)CCI | – | 822 nM (active)
O=C(O)C(F)(F)C(F)(F)C(F)(F)F | inactive | –
OCC(F)(F)C(F)(F)C(F)(F)C(F)(F)C(F)(F)C(F)F | inactive | –
O=C(O)C(F)(F)C(F)(F)C(F)(F)C(F)(F)C(F)(F)C(F)(F)C(F)(F)C(F)(F)Cl | inactive | –
O=P(O)(O)OCCC(F)(F)C(F)(F)C(F)(F)C(F)(F)C(F)(F)C(F)(F)F | – | 100 nM (active)
OC[C@@H](O)[C@@H](O)[C@H](O)[C@@H](O)CO | inactive | –
OCC(F)(F)C(F)(F)C(F)(F)F | inactive | –
N=C(N)C(F)(F)C(F)(F)C(F)(F)C(F)(F)C(F)(F)C(F)(F)C(F)(F)F | inactive | –
CC(C)(C)C(=O)CC(=O)C(F)(F)C(F)(F)C(F)(F)F | – | 15000 nM (active)
FC(F)(F)C(F)(F)CNCC(F)(F)C(F)(F)F | inactive | –
O=S(=O)(OCC(F)F)C(F)(F)F | inactive | –
C=CC(=O)OCC(F)(F)C(F)(F)C(F)(F)C(F)(F)COC(=O)C=C | – | 2080 nM (active)

Experiment: CCTE_Shafer_MEA_dev_per_burst_interspike_interval: CCTE's Neural Network Formation Assay for Burst Interspike Interval, Shafer Lab (AID 2284044);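 further: mean spike spacing inside bursts as AUC over recordings on days 5 7 9 12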;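 on AC50: potency for a decrease of within-burst interspike interval below DMSO level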
Method in brief: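 Developmental network-formation MEA in primary rat cortical cultures with exposure spanning days 0–12. Within-burst ISI is averaged per well and integrated across recording days by area under the curve, with DMSO as negative control baseline.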

Structure (SMILES) | outcome | AC50
OCC(F)(F)C(F)(F)C(F)(F)C(F)F | inactive | –
CC(CCl)OP(=O)(OC(C)CCl)OC(C)CCl (stereo not drawn) | inactive | –
O=C(O)C=C(C(F)(F)F)C(F)(F)F | inactive | –
O=C(O)C(F)(F)C(F)(F)C(F)F | inactive | –
FC(F)(F)C(F)(F)C(F)(F)C(F)(F)C(F)(F)CCI | inactive | –
OCCCC(F)(F)C(F)(F)C(F)(F)F | inactive | –
O=C(O)C(F)(F)C(F)(F)C(F)(F)F | inactive | –
Cc1ccc(S(=O)(=O)OCC(F)(F)C(F)(F)C(F)(F)C(F)(F)C(F)(F)C(F)F)cc1 | inactive | –
OCC(F)(F)C(F)(F)C(F)(F)C(F)(F)C(F)(F)C(F)F | inactive | –
O=C(O)C(F)(F)C(F)(F)C(F)(F)C(F)(F)C(F)(F)C(F)(F)C(F)(F)C(F)(F)Cl | inactive | –
O=P(O)(O)OCCC(F)(F)C(F)(F)C(F)(F)C(F)(F)C(F)(F)C(F)(F)F | inactive | –
O=C(O)C(F)(F)C(F)(F)C(F)(F)C(F)(F)C(F)(F)C(F)(F)C(F)(F)C(F)(F)C(F)(F)C(F)F | inactive | –
OC[C@@H](O)[C@@H](O)[C@H](O)[C@@H](O)CO | inactive | –
NC(=O)C(F)(F)C(F)(F)C(F)(F)C(F)(F)F | inactive | –
O=S(=O)(OCCOC(F)(F)F)C(F)(F)F | inactive | –
OCC(F)(F)C(F)(F)C(F)(F)F | inactive | –
COC(=O)CCC(F)(F)C(F)(F)C(F)(F)C(F)(F)F | inactive | –
N=C(N)C(F)(F)C(F)(F)C(F)(F)C(F)(F)C(F)(F)C(F)(F)C(F)(F)F | inactive | –
CC(C)(C)C(=O)CC(=O)C(F)(F)C(F)(F)C(F)(F)F | inactive | –
FC(F)(F)C(F)(F)CNCC(F)(F)C(F)(F)F | inactive | –
O=S(=O)(OCC(F)F)C(F)(F)F | inactive | –
C=CC(=O)OCC(F)(F)C(F)(F)C(F)(F)C(F)(F)COC(=O)C=C | – | 4.18 µM (active)
FC(F)(F)C(F)(F)C(F)(F)C(F)(F)C(F)(F)C(F)(F)CC1CO1 (stereo not drawn) | inactive | –
